The text below walks through data of PubChem BioAssay AID1259418 (Broad Institute, 2018).

Hit rate of the full screen: of about 3,400 compounds, about 840 (25%) were called active. Another 11% or so got no clear call; they are omitted. Only a sample is shown. Measured potencies and affinities stand elsewhere. A number with no mark means an inactive call.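 The calls were made as follows: active = fitted half-maximal concentration of signal decrease at or below twice the sample's top tested concentration; inconclusive = flat curve between -70 and -30 percent, or poor fit; inactive = flat within 30 percent, signal rise, or potency above limit.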

A short description of the assay: T. gondii growth inhibition with IFN-gamma, dose response, cell-based, ME49Luc, HeLa, luciferase, 72 h (AID 1259418). The note with it: T. gondii ME49Luc in IFN-y HeLa, stronger effect = lower value, -100% = high-dose IFN-γ control wells; at 19.5 µM unless noted.
Regarding `Cc1ccc(-c2coc(-c3ccc(NC(=O)c4cccs4)cc3)n2)cc1`, the max activity is 20.5% [at 0.35 µM].

For the molecule `Cc1ccc(C)c(-c2coc(-c3ccc(NC(=O)c4cccs4)cc3)n2)c1`, the max activity is 62.5%.

`COc1cc(NC(=O)Nc2ccc(-c3nc(-c4ccc(C)cc4)co3)cc2)cc(OC)c1OC`: the max activity was -16.6% [at 0.68 µM].

With `COc1cc(C(=O)Nc2ccc(-c3nc(-c4cc(C)ccc4C)co3)cc2)cc(OC)c1OC`, the max activity was -22.7% [at 0.16 µM].

Consider `COC[C@H]1CN(C)C[C@]12CCN(C(=O)c1cc3ccccc3s1)C2`, for which the max activity was 13.1%.

Take `COc1ccccc1-c1nc(C)c(-c2ccc(SCC(=O)OCc3ccccc3)nn2)s1`: the max activity was 8.29% [at 10 µM].

For `Cc1oc(-c2cccc(Cl)c2)nc1CSc1nc2c(c(=O)[nH]1)CN(Cc1ccc(F)cc1)CC2`, the max activity was 15.7%.

For the molecule `Cc1cccc(C)c1NC(=O)CN1CCC2(CC1)N=C(c1ccc(F)cc1)C(=O)N2`, the max activity was 10% [at 1.35 µM].

Turning to `Cc1nc(OCC(=O)Nc2cccc(Cl)c2C)c2ccccc2n1`, the max activity was 33.5% [at 0.16 µM].

On to `COc1ccc(CNC(=O)CCC2N=C3c4ccccc4N=C(SCc4ccc(C)cc4)N3C2=O)cc1` (centres undefined), for which the max activity was 16.4% [at 1.35 µM].

Regarding `COc1ccc(CNC(=O)CC2N=C3c4ccccc4N=C(SCc4ccccc4F)N3C2=O)cc1` (centres undefined), the max activity is 17.8% [at 10 µM].

Consider `COc1ccc(CNC(=O)CC2N=C3c4ccccc4N=C(SCc4ccc(C)cc4C)N3C2=O)cc1` (centres undefined), for which the max activity is -42%.

For the molecule `Cc1ccc(CSC2=Nc3ccccc3C3=NC(CC(=O)NCc4ccc(F)cc4)C(=O)N23)cc1` (centres undefined), the max activity was 13.6% [at 1.35 µM].

Turning to `COc1ccc(CNC(=O)CC2N=C3c4ccccc4N=C(SCc4cccc(F)c4)N3C2=O)cc1` (centres undefined), the max activity was 12.5% [at 1.35 µM].

In the case of `CCCCNC(=O)CC1N=C2c3ccccc3N=C(SCc3ccc(F)cc3)N2C1=O` (centres undefined), the max activity is 8.45% [at 2.6 µM].

For `CCOc1ccccc1-c1nc(CSc2nc3c(c(=O)[nH]2)CN(Cc2ccccc2)CC3)c(C)o1`, the max activity is 18.7%.

Take `O=C1CCc2cc(NC(=O)C3CCC3)ccc2N1`: the max activity was -4.89% [at 0.68 µM].

As for `CCC(=O)N1CCC2(CC1)Nc1cc(F)ccc1-n1cccc12`, the max activity is 8.79% [at 0.68 µM].

In the case of `CC1CCCN(c2nc(-c3ccc(Cl)cc3)nc3ccccc23)C1` (centres undefined), the max activity was -6.84% [at 2.6 µM].

On to `COc1ccccc1-c1nc(C)c(-c2ccc(SCc3cccc(C)c3)nn2)s1`, for which the max activity is 12.4% [at 10 µM].

Turning to `COCCCNC1=NCCNC12CCN(S(=O)(=O)c1ccc(C)c(C)c1)CC2`, the max activity was 15.1% [at 0.16 µM].

For `Clc1ccccc1CSc1nc(NC2CCCCC2)c2ccccc2n1`, the max activity is 13.8%.

`Cc1ccc(-c2nc3c(s2)CN(C(=O)Nc2ccccc2C(F)(F)F)CC3)cc1`: the max activity is 101% [at 10 µM].

Turning to `COc1ccc(-c2nc(Nc3cc(C)ccc3C)c3ccccc3n2)cc1`, the max activity was 25.6%.

Regarding `CCCNC(=O)N1[C@H](C#N)[C@@H](c2ccc(-c3ccccc3F)cc2)[C@H]1CO`, the max activity is -20.5% [at 0.6 µM].

Regarding `CCCNC(=O)N1[C@H](C#N)[C@H](c2ccc(-c3ccccc3F)cc2)[C@H]1CO`, the max activity was -14.6%.

With `CCc1nc(OCC(=O)Nc2cc(Cl)c(OC)cc2OC)c2ccccc2n1`, the max activity was 17% [at 0.16 µM].

On to `COc1ccc(OC)c(NC(=O)N2CCc3nc(-c4ccc(C)cc4)sc3C2)c1`, for which the max activity was 13.3%.

Regarding `CN1C(=O)CCc2cc(NC(=O)c3ccco3)ccc21`, the max activity was 172%.

Turning to `COc1ccc(OC)c(NC(=O)N2CCc3nc(-c4ccccc4)sc3C2)c1`, the max activity is 6.12%.

For `CCC(C(=O)N1CCC[C@@H]1C(=O)NCCc1csc(-c2ccccc2)n1)c1ccccc1` (some centres undefined), the max activity is 13.1% [at 2.6 µM].

For `Cc1ccc(CN2CCCn3nc(C(=O)N4CCC(N5CCCCC5)CC4)cc3C2=O)cc1`, the max activity is -18.3% [at 5 µM].

Consider `O=C(Nc1ccc(-c2nc(-c3ccccc3)co2)cc1)NC1CCCCC1`, for which the max activity was 71.1%.

On to `Cc1ccc(-c2nc(Cn3nnc(-c4nc(-c5ccc(Br)cc5)no4)c3C)c(C)o2)cc1`, for which the max activity was 26.9%.

On to `O=C(Cn1cccc1-c1nc(-c2ccccc2)cs1)N1CCC(N2CCCCC2)CC1`, for which the max activity was 7.65% [at 10 µM].

Take `Fc1cccc(-c2noc(-c3ccc(N4CCC(N5CCCCC5)CC4)nc3)n2)c1`: the max activity was 21.6% [at 5 µM].

As for `Cc1cccc(-c2noc(-c3ccc(N4CCC(N5CCCCC5)CC4)nc3)n2)c1`, the max activity is 26.5% [at 10 µM].

Turning to `Cc1ccc(Nc2ncnc3c2cnn3-c2ccc(Cl)cc2)cc1`, the max activity is 81.3% [at 10 µM].

Regarding `O=C(Nc1ccc(Br)cc1)Nc1ccc(-c2nc(-c3ccccc3)co2)cc1`, the max activity was -11.6%.

In the case of `CCc1cc(C(=O)Nc2ccc(C)cc2-c2cc(C)[nH]n2)c2c(C)noc2n1`, the max activity was 19.5% [at 10 µM].

In the case of `O=C(NCCN1CCCC1)[C@H]1[C@H](CO)[C@H]2Cn3c(cccc3=O)[C@H]2N1Cc1ccccn1`, the max activity was 48.1%.

Regarding `C=CCN1C(=O)COC2(CCN(Cc3ccc(C)s3)CC2)C1C` (centres undefined), the max activity was 27.2%.

For `COc1ccc(NC(=O)CN2CCC3(CC2)N=C(c2ccc(F)cc2)C(=O)N3)cc1OC`, the max activity is -16.1% [at 10 µM].

With `Cc1ccc2c(c1)cc(S(=O)(=O)c1ccccc1)c(=O)n2CC(=O)N1CCCC1`, the max activity was -8.58% [at 5 µM].

With `Cc1ccc2c(c1)cc(S(=O)(=O)c1ccccc1)c(=O)n2CC(=O)N1CCCCC1`, the max activity was -6.78% [at 0.68 µM].

As for `Clc1ccccc1-c1nc(NCCN2CCCc3ccccc32)c2ccccc2n1`, the max activity is 37.1%.

Regarding `CCc1ccc(NC(=O)N2CCN(Cc3nc(-c4ccc(C)cc4)oc3C)CC2)cc1`, the max activity was -17.1% [at 0.68 µM].

Consider `CCOC(=O)c1ccc(NC(=O)N2CCN(Cc3nc(-c4cccc(Cl)c4)oc3C)CC2)cc1`, for which the max activity was 13.5% [at 1.35 µM].

On to `Cc1ccc(-c2nc(CN3CCN(C(=O)Nc4ccc(Cl)cc4)CC3)c(C)o2)cc1`, for which the max activity was 22.8% [at 0.16 µM].

Take `Cc1ccc(NC(=O)N2CCN(Cc3nc(-c4ccc(C)cc4)oc3C)CC2)cc1`: the max activity is 13.6% [at 0.16 µM].

As to `Cc1ccc(NC(=O)N2CCN(Cc3nc(-c4ccccc4C)oc3C)CC2)cc1`, the max activity was 9.16% [at 2.6 µM].

With `Cc1ccc(-c2nc(CN3CCN(C(=O)Nc4cccc(C)c4)CC3)c(C)o2)cc1`, the max activity is -23.6%.

Consider `Cc1ccc(-c2nc(CN3CCN(C(=O)NC(C)C)CC3)c(C)o2)cc1`, for which the max activity was -10.1% [at 0.35 µM].

Turning to `CCCNC(=O)N1CCN(Cc2nc(-c3ccc(OCC)cc3)oc2C)CC1`, the max activity was 7.68%.

As for `COC(=O)c1cccc(NC(=O)Nc2ccc(-c3nc(-c4ccc(C)cc4C)co3)cc2)c1`, the max activity is 21.2%.

`Cc1ccc(-c2coc(-c3ccc(NC(=O)c4ccccc4)cc3)n2)c(C)c1`: the max activity was 20.4% [at 10 µM].

As for `Cc1ccc(-c2coc(-c3ccc(NC(=O)Nc4ccc5c(c4)OCCO5)cc3)n2)c(C)c1`, the max activity was 48.2%.

`Cc1ccc(CNC(=O)C2(C)CCC(=O)N2CCc2c[nH]c3ccccc23)cc1` (centres undefined): the max activity is -12.5% [at 0.35 µM].

Turning to `O=C(Nc1ccc(-c2nc(-c3ccccc3)co2)cc1)Nc1ccccc1Br`, the max activity was 65.8% [at 10 µM].

For the molecule `Cc1ccc2c(c1C)-n1cccc1C1(CCN(C(=O)CC(C)C)CC1)N2`, the max activity is 7.04% [at 0.68 µM].

For the molecule `O=C(Cc1ccccc1Cl)N1CCC2(CC1)Nc1ccccc1-n1cccc12`, the max activity is 15.3% [at 10 µM].

`COc1ccc(S(=O)(=O)N2CCC[C@@H]2C(=O)NCCc2csc(C)n2)cc1Cl`: the max activity was 8.05% [at 10 µM].

On to `CCOCCCNC(=O)c1ccc2ccc(N3CCN(CC4CC4)CC3)n2c1`, for which the max activity was 42.5%.

Consider `CCOc1cccc(-c2noc(-c3nnn(Cc4nc(-c5cccc(C)c5)oc4C)c3C)n2)c1`, for which the max activity was 8.84%.

Turning to `Cc1ccccc1-c1nc(CN2CCN(C(=O)Nc3ccccc3)CC2)c(C)o1`, the max activity was -12.3% [at 2.6 µM].

As for `CCOc1ccc(-c2nc(CN3CCN(C(=O)NCCc4ccccc4)CC3)c(C)o2)cc1`, the max activity was -9.01% [at 0.68 µM].

With `COc1ccc(NC(=O)N2CCN(Cc3nc(-c4ccc(C)cc4)oc3C)CC2)cc1OC`, the max activity is 9.7%.

Turning to `CCOc1ccc(-c2nc(CN3CCN(C(=O)Nc4cccc(OC)c4)CC3)c(C)o2)cc1`, the max activity was 16.9% [at 0.35 µM].

For `O=C(Cc1ccc(Cl)cc1)Nc1ccc(-c2nc(-c3ccccc3)co2)cc1`, the max activity is 17.2% [at 2.6 µM].

As to `CCOC(=O)C(=O)Nc1ccc(-c2nc(-c3ccc(C)cc3C)co2)cc1`, the max activity is 44.4%.

As for `CC(C)c1ccc(C(=O)N=C(N)N)cc1S(C)(=O)=O`, the max activity was 11.6%.

Regarding `COc1ccc(-c2nc3c(s2)CN(S(=O)(=O)c2cccc(F)c2)CC3)cc1`, the max activity is 9.88%.

On to `Cc1ccsc1C(=O)N1CCc2nc(-c3cnn(C)c3)nc(NC(C)C)c2C1`, for which the max activity is -26.1% [at 0.16 µM].

Take `CCS(=O)(=O)N1CC(=O)N2[C@H](CO)[C@@H](c3ccc(-c4cccc(F)c4)cc3)[C@@H]2C1`: the max activity is -8.63%.

For the molecule `CCOc1ccc(-c2nc3c(s2)CN(S(=O)(=O)c2cccc(C)c2)CC3)cc1`, the max activity was 29%.

Regarding `Cc1ccc(-c2coc(-c3ccc(NC(=O)Nc4ccccc4C)cc3)n2)c(C)c1`, the max activity is 21.8% [at 10 µM].

Regarding `Cc1ccc(OCC(=O)Nc2ccc(-c3nc(-c4ccc(C)cc4)co3)cc2)cc1`, the max activity is 20.2%.

For the molecule `COc1ccccc1-c1nc(Cn2c(=O)c3c(C)cc(C)nc3n(-c3ccccc3)c2=O)c(C)o1`, the max activity was 9.28% [at 2.6 µM].

Turning to `Cc1ccc2c(c1C)-n1cccc1C1(CCN(C(=O)COc3ccc(Cl)cc3)CC1)N2`, the max activity is -7.41% [at 1.35 µM].

With `O=C(CCC1Nc2c3ccccc3nc(=S)n2C1=O)NCc1cccs1` (centres undefined), the max activity was 14.7% [at 5 µM].

On to `Cc1nc(OCC(=O)Nc2ccccc2C)c2ccccc2n1`, for which the max activity is 19.6% [at 0.68 µM].

As to `COc1ccc(C[C@H]2CN(C(=O)c3ccnn3C)CC[C@H]2OC)cc1`, the max activity was 30.4%.

`CO[C@@H]1CCN(c2ncccn2)C[C@@H]1Cc1cccc(C)c1`: the max activity is 9.87%.

As for `O=S(=O)(c1cccc(C(F)(F)F)c1)N1CCC(N2CCOCC2)CC1`, the max activity is 20.6% [at 0.16 µM].

`CN(C)C(=O)CN1CCOCC2(CCN(CC3CCOC3)CC2)C1` (centres undefined): the max activity is 23.8%.

As to `Cc1ccc(C)c(-c2coc(-c3ccc(NC(=O)NC4CCCC4)cc3)n2)c1`, the max activity was 6.74%.

As to `Cc1ccc2c(c1C)-n1cccc1C1(CCN(C(=O)CC3CCCCC3)CC1)N2`, the max activity was -13.7% [at 0.16 µM].

Consider `CCC(CC)C(=O)N1CCC2(CC1)Nc1ccc(C)c(C)c1-n1cccc12`, for which the max activity is -6.76% [at 0.35 µM].

Take `CCOc1ccc(S(=O)(=O)N2CCC[C@@H]2C(=O)NCCc2csc(C)n2)cc1`: the max activity is -13.1%.
